Sampled rows, rich in hits. Any-hit rate of the full collection: about 2.6%.
eIF4H FP inh – inhibitors of RNA binding by human eIF4H. Q15056. eIF4H fluorescence polarization binding assay. inhibition, % at 35 µM. actives 0.94% (n = 290,000). AID 2012;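 also: calls also rest on retests at 20 µM and on dose response follow-up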
PHOSPHO1 block – inhibitors of human PHOSPHO1 phosphatase. Q8TCT1. recombinant PHOSPHO1, absorbance phosphatase assay. inhibition, % at 13.3 µM. actives 1.1% (n = 290,000). AID 1565; in the data active = inhibition above about 60%
Target sequence (Q8TCT1 whole entry, looked up): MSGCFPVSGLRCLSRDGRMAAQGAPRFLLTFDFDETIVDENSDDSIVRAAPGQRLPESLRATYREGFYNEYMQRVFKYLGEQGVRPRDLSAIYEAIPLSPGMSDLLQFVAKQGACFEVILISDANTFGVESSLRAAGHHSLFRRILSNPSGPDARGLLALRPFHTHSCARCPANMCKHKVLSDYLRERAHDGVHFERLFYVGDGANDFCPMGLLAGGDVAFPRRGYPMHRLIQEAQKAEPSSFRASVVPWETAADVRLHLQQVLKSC
MLLE-PAM2 inh – blocks PAM2 peptide binding to the PABP1 MLLE domain; P11940; actives 0.36% (n = 360,000); GST-MLLE / FITC-PAM2 fluorescence polarization; AID 588489; inhibition, % at 20 µM; in the data active = inhibition above about 35%, passing the limit was not always enough;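 also: plate controls were DMSO wells with GST-MLLE for no effect and wells lacking GST-MLLE protein for full effect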
A3G deaminase – inhibitors of human APOBEC3G DNA deaminase; actives 0.28% (n = 330,000); inhibition, % at 20 µM; recombinant A3G, ssDNA deamination FAM/TAMRA fluorescence; Q9HC16; AID 493012;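 active = inhibition of at least 40% at 20 µM, with no more than 30% in the related APOBEC3A deaminase screen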;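 also: plate controls were DMSO wells with A3G for no effect and wells lacking A3G enzyme for full effect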
A3A deaminase – inhibitors of human APOBEC3A DNA deaminase | recombinant A3A, FAM/TAMRA ssDNA deamination fluorescence | inhibition, % at 20 µM | actives 0.41% (n = 330,000);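 active = at least 40% inhibition at 20 µM here, with at most 30% in a related deaminase screen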;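 also: plate controls were A3A with DMSO for no effect and wells lacking A3A enzyme for full effect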
PABP FP inh – PABP-poly(A) binding inhibition; P11940; PABP-poly(A) RNA binding, fluorescence polarization; calls only at 35 µM; actives 1% (n = 290,000);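 also: calls also rest on retests at 20 µM and on dose response follow-up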
Active calls of the source: *. Unless noted, no rule for the calls is given here.

Screening Cc1cc(C(=O)N[C@H](c2ccccc2)[C@@]2(C)C[C@@H]2[C@@H](C)C(=O)Nc2ccc3ccccc3c2)n(C)n1 returned eIF4H FP inh 0, PHOSPHO1 block 11, MLLE-PAM2 inh -2, A3G deaminase 24, A3A deaminase 1 and PABP FP inh inactive.
For O=c1ccc2ccc(Oc3ccc(Cl)cc3[N+](=O)[O-])cc2o1 the results were eIF4H FP inh -3, PHOSPHO1 block -1, MLLE-PAM2 inh 22, A3G deaminase -8, A3A deaminase 5 and PABP FP inh inactive.
Cc1onc(-c2ccccc2)c1C(=O)N/N=C/c1ccc([N+](=O)[O-])s1 was read as eIF4H FP inh 58*, PHOSPHO1 block -1, MLLE-PAM2 inh 12, A3G deaminase -3, A3A deaminase -2 and PABP FP inh active.
CCOC(=O)c1sc(NC(=S)NC(=O)c2ccco2)nc1C was read as eIF4H FP inh 4, PHOSPHO1 block 6, MLLE-PAM2 inh 41*, A3G deaminase -11, A3A deaminase -5 and PABP FP inh inactive.
O=C1/C(=C\c2ccco2)CCC/C1=C\c1ccco1 was read as eIF4H FP inh 86, PHOSPHO1 block -9, MLLE-PAM2 inh -43, A3G deaminase -4, A3A deaminase 87* and PABP FP inh inactive.
For COC(=O)c1c(-c2ccccc2)[nH]c(-c2nccc3ccccc23)c1C(=O)OC the results were MLLE-PAM2 inh -11.
For COc1cccc(-c2nnc(SCC(=O)OC(C)C)n2Cc2ccco2)c1 the results were eIF4H FP inh -7, PHOSPHO1 block 72*, MLLE-PAM2 inh -96, A3G deaminase 10, A3A deaminase -2 and PABP FP inh inactive.
C=CCNC(=O)COC(=O)c1c2c(nc3ccccc13)CCC2 was read as eIF4H FP inh 59*, PHOSPHO1 block 36, MLLE-PAM2 inh -8, A3G deaminase 16, A3A deaminase 25 and PABP FP inh active.
Screening O=S(=O)(NCCCSc1ccccc1)c1ccccc1F returned eIF4H FP inh -9, PHOSPHO1 block 26, MLLE-PAM2 inh 43*, A3G deaminase -6, A3A deaminase 3 and PABP FP inh inactive.
Cc1cccc(NC(=O)c2ccc(F)c(S(=O)(=O)N3CCC4(CC3)OCCO4)c2)c1 was read as eIF4H FP inh -14, PHOSPHO1 block 65*, MLLE-PAM2 inh -1, A3G deaminase 0, A3A deaminase 1 and PABP FP inh inactive.
Cc1ccc(C)c(N2CCN(C(=O)c3ccc4nc(-c5ccco5)c(-c5ccco5)nc4c3)CC2)c1 was read as eIF4H FP inh 86*, PHOSPHO1 block 35, MLLE-PAM2 inh 26, A3G deaminase -2, A3A deaminase 8 and PABP FP inh inactive.
COc1ccc(S(=O)(=O)N2CCN(C(=O)c3ccccc3Cc3ccccc3)CC2)cc1OC was read as MLLE-PAM2 inh -8.
CNC(=O)COC(=O)c1c2c(nc3ccccc13)CCC2 was read as eIF4H FP inh 66*, PHOSPHO1 block -27, MLLE-PAM2 inh -19, A3G deaminase 5, A3A deaminase 17 and PABP FP inh inactive.
For Cc1cc(C)nc(N/N=C/c2ccccc2OCc2ccccc2)n1 the results were eIF4H FP inh 82, PHOSPHO1 block 15, MLLE-PAM2 inh -7, A3G deaminase 1, A3A deaminase 0 and PABP FP inh active.
For CC1C(=O)Nc2ccc(S(=O)(=O)NCCc3ccc(Cl)cc3)cc2NC1=O (stereo unspecified) the results were eIF4H FP inh 32, PHOSPHO1 block -30, MLLE-PAM2 inh 0, A3G deaminase 6, A3A deaminase 9 and PABP FP inh inactive.
For COCCn1cc(-c2csc(N)n2)c2ccccc21 the results were eIF4H FP inh 12, PHOSPHO1 block -28, MLLE-PAM2 inh 35, A3G deaminase -3, A3A deaminase -7 and PABP FP inh inactive.
Screening Cc1ccc2c(c1C)NC(C(=O)O)C1CC=CC21 (stereo unspecified) returned eIF4H FP inh 94*, PHOSPHO1 block 62*, MLLE-PAM2 inh -1, A3G deaminase 85, A3A deaminase 96 and PABP FP inh active.
Screening COc1cccc(CN2C(=NC(=O)CCC3CCCC3)SC3CS(=O)(=O)CC32)c1 (stereo unspecified) returned eIF4H FP inh -7, PHOSPHO1 block 32, MLLE-PAM2 inh 3, A3G deaminase 0, A3A deaminase 1 and PABP FP inh inactive.
